Laboratory results taken from PubChem BioAssay AID1159580 (chemical genetic matrix, 2015).
Screen size: about 5,500 compounds; about 2,000 (36%) were called active. Another 18% or so got no clear call; they are omitted. Cut-off read from the data, not from the text of the source: active = normalized growth mostly below about 0.91 (no sharp cut-off); inconclusive = no clear call, values can overlap the other calls; inactive = mostly above about 0.92. The list shows a part of the results.

Test: chemical genetic growth profiling, strain panel (AID 1159580);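 note: tested at 20 µM; growth read once vehicle control cultures reached saturation at 30 °C; 1 = growth at the plate median or of vehicle wells; lower values mean less growth of the strain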
Conditions: S. cerevisiae deletion strains, growth OD
[1] = locus YHR030C, strain SLT2, hits give low values

Measured: normalized growth

Cc1nc(N)ncc1Sc1ccccc1
active: locus YLR039C, strain RIC1, hits give low values 0.758
inactive: locus YAL013W, strain DEP1, hits give low values 0.995 | locus YBR229C, strain ROT2, hits give low values 0.989 | locus YCL061C, strain MRC1, hits give low values 0.963 | locus YDL101C, strain DUN1, hits give low values 0.98 | locus YDR150W, strain NUM1, hits give low values 1 | locus YEL061C, strain CIN8, hits give low values 0.977 | locus YGR078C, strain PAC10, hits give low values 0.986 | [1] 0.899 | locus YHR087W, strain rtc3, hits give low values 0.996 | locus YJL187C, strain SWE1, hits give low values 0.981 | locus YJR043C, strain POL32, hits give low values 0.991 | locus YJR075W, strain HOC1, hits give low values 0.934 | locus YLR058C, strain SHM2 (second series), hits give low values 0.987 | locus YLR085C, strain ARP6, hits give low values 1.01 | locus YLR262C, strain YPT6, hits give low values 0.822 | locus YML094W, strain GIM5, hits give low values 0.964 | locus YMR219W, strain ESC1, hits give low values 0.99 | locus YMR263W, strain SAP30, hits give low values 0.966 | locus YNL153C, strain GIM3, hits give low values 0.961 | locus YNL298W, strain CLA4 (second series), hits give low values 0.961 | locus YNL322C, strain KRE1, hits give low values 0.982 | locus YNR030W, strain Alg12, hits give low values 0.963 | locus YOL006C, strain TOP1, hits give low values 0.911 | locus YPL055C, strain LGE1, hits give low values 0.928 | locus YPL241C, strain CIN2, hits give low values 1.04 | locus YPR135W, strain CTF4, hits give low values 0.907

C=CCCCCCCCCCCCc1ccco1
inactive: locus YAL021C, strain ccr4, hits give low values 0.981 | locus YAL030W, strain snc1, hits give low values 0.939 | locus YBR171W, strain sec66, hits give low values 0.995 | locus YDL005C, strain med2, hits give low values 0.979 | locus YDL040C, strain nat1, hits give low values 0.999 | locus YDR001C, strain nth1, hits give low values 1.01 | locus YDR069C, strain doa4, hits give low values 0.94 | locus YDR195W, strain ref2 0.939 | locus YEL037C, strain rad23, hits give low values 0.995 | locus YER111C, strain swi4, hits give low values 0.975 | locus YFR010W, strain ubp6, hits give low values 0.921 | locus YGL167C, strain pmr1, hits give low values 1.01 | locus YHR027C, strain rpn1, hits give low values 0.937 | [1] 0.87 | locus YHR079C, strain IRE1, hits give low values 0.858 | locus YJL092W, strain hpr5, hits give low values 0.933 | locus YJL115W, strain asf1, hits give low values 0.984 | locus YJL129C, strain trk1, hits give low values 0.877 | locus YJL154C, strain vps35, hits give low values 1.01 | locus YJR066W, strain TOR1, hits give low values 0.925 | locus YKR026C, strain gcn3, hits give low values 0.986 | locus YKR091W, strain srl3, hits give low values 0.996 | locus YLL026W, hits give low values 0.935 | locus YLL041C, strain sdh2, hits give low values 0.968 | locus YLR357W, strain rsc2, hits give low values 0.967 | locus YLR370C, strain arc18, hits give low values 0.966 | locus YLR384C, strain iki3, hits give low values 0.967 | locus YML120C, strain ndi1, hits give low values 0.934 | locus YMR129W, hits give low values 0.976 | locus YMR231W, strain pep5, hits give low values 0.997 | locus YNL183C, strain NPR1, hits give low values 0.869 | locus YNL209W, strain ssb2, hits give low values 0.945 | locus YNL322C, strain KRE1 (second series), hits give low values 0.976 | locus YNR049C, strain mso1, hits give low values 0.994 | locus YOR001W, strain rrp6, hits give low values 0.954 | locus YOR080W, strain dia2, hits give low values 0.99 | locus YOR265W, strain rbl2, hits give low values 0.976 | locus YOR290C, strain snf2, hits give low values 0.909 | locus YPL106C, strain sse1, hits give low values 0.96 | locus YPL256C, strain CLN2, hits give low values 0.856
active: locus YAL026C, strain drs2, hits give low values 0.869 | locus YBL061C, strain skt5, hits give low values 0.896 | locus YBR009C, strain hhf1, hits give low values 0.659 | locus YBR023C, strain chs3, hits give low values 0.905 | locus YBR231C, strain swc5, hits give low values 0.873 | locus YBR279W, strain paf1, hits give low values 0.873 | locus YCL011C, strain gbp2, hits give low values 0.803 | locus YCL016C, strain dcc1, hits give low values 0.861 | locus YCL069W, strain vba3, hits give low values 0.848 | locus YCR088W, strain abp1, hits give low values 0.916 | locus YDR137W, strain rgp1, hits give low values 0.629 | locus YDR159W, strain sac3, hits give low values 0.854 | locus YDR297W, strain sur2, hits give low values 0.878 | locus YDR335W, strain msn5, hits give low values 0.84 | locus YDR392W, strain spt3, hits give low values 0.0917 | locus YEL003W, strain gim4, hits give low values 0.884 | locus YEL061C, strain CIN8 (second series), hits give low values 0.52 | locus YER015W, strain faa2, hits give low values 0.913 | locus YER016W, strain bim1, hits give low values 0.814 | locus YER155C, strain BEM2 (second series), hits give low values 0.309 | locus YGL173C, strain kem1, hits give low values 0.868 | locus YGL227W, strain vid30, hits give low values 0.766 | locus YGL240W, strain doc1, hits give low values 0.869 | locus YGL253W, strain hxk2, hits give low values 0.82 | locus YHR013C, strain ard1, hits give low values 0.613 | locus YHR142W, strain chs7, hits give low values 0.53 | locus YJL095W, strain BCK1 (second series), hits give low values 0.587 | locus YJL095W, strain BCK1, hits give low values 0.877 | locus YJL164C, strain tpk1, hits give low values 0.819 | locus YJL166W, strain qcr8, hits give low values 0.589 | locus YKL160W, strain elf1, hits give low values 0.732 | locus YLL001W, strain dnm1, hits give low values 0.885 | locus YLR027C, strain aat2, hits give low values 0.727 | locus YLR113W, strain HOG1, hits give low values 0.832 | locus YLR221C, strain rsa3, hits give low values 0.66 | locus YLR258W, strain gsy2, hits give low values 0.861 | locus YLR262C, strain YPT6 (second series), hits give low values 0.582 | locus YLR320W, strain mms22, hits give low values 0.621 | locus YLR342W, strain FKS1, hits give low values 0.858 | locus YMR058W, strain fet3, hits give low values 0.692 | locus YMR125W, strain sto1, hits give low values 0.807 | locus YMR205C, strain PFK2, hits give low values 0.719 | locus YNL071W, strain lat1, hits give low values 0.253 | locus YNL248C, strain rpa49, hits give low values 0.879 | locus YOR070C, strain gyp1, hits give low values 0.833 | locus YOR083W, strain WHI5, hits give low values 0.863 | locus YOR106W, strain vam3, hits give low values 0.819 | locus YOR231W, strain MKK1, hits give low values 0.856 | locus YOR270C, strain vph1, hits give low values 0.626 | locus YPL051W, strain arl3, hits give low values 0.754 | locus YPL078C, strain atp4, hits give low values 0.79 | locus YPL240C, strain hsp82, hits give low values 0.847
